Each structure is given as a SMILES string. Values joined by “and” are separate entries in the source; they are usually repeats but may differ in a detail not shown here. Equal entries are not always repeated. This is part of a sample that, as a whole, favours compounds with a hit. Of some 83,000 tested, about 20% had one in any assay.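 Compound tested at a single concentration for 48 hours in 96-well plates; a percent growth value below 10 was scored as active.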 Active and inactive are the calls of the source.

These results are taken from PubChem BioAssay (NCI).

Test systems include T-47D breast; BT-549 breast; SW-620 colon; MCF7 breast; HCT-116 colon; HCC-2998 colon; KM12 colon.
Holding throughout (assay): NCI-60 one-dose screen, 48 h (100 = growth as untreated, 0 = no growth, -100 = all killed)
Holding throughout (conditions): 10 µM unless noted

Consider `N#Cc1c(N)nc2c(c(-c3ccc(Cl)cc3)nn2-c2ccccc2)c1C#N`, for which the growth in the test on T-47D breast was 97.4% [100 µM] (inactive); in the test with BT-549 breast, 94.2% [100 µM] (inactive); in the test on SW-620 colon, 107% [100 µM] (inactive); in the test with MCF7 breast, 97.1% [100 µM] (inactive); with HCT-116 colon, 94.7% [100 µM] (inactive); with HCC-2998 colon it was 111% [100 µM] (inactive). Moreover, the growth with KM12 colon was 103% [100 µM] (inactive).
As for `Cc1cnc(N)s1`, the growth with T-47D breast was 90.2% (inactive); in the test on BT-549 breast, 100% (inactive); in the test on SW-620 colon, 103% (inactive); in the test with HCT-116 colon, 95.8% (inactive); in the test on HCC-2998 colon it was 92% (inactive); in the test on KM12 colon it was 103% (inactive).
Take `CC(=O)/C(N=Nc1ccc(S(=O)(=O)c2ccc(N=N/C(C(C)=O)=C(/C)O)cc2)cc1)=C(\C)O`: the growth is 113% (inactive) in the test with T-47D breast; 99.4% (inactive) in the test with SW-620 colon; 96.1% (inactive) in the test with MCF7 breast; 93.2% (inactive) in the test on HCT-116 colon; 96.4% (inactive) in the test on HCC-2998 colon; 94.8% (inactive) in the test on KM12 colon.
Turning to `O=C(O)C1CSCN1` (centres undefined), the growth is 107% (inactive) and 97.9% (inactive) in the test with T-47D breast; 99% (inactive) with BT-549 breast; 115% (inactive) and 113% (inactive) in the test on SW-620 colon; 95.4% (inactive) in the test with MCF7 breast; 108% (inactive) and 94.4% (inactive) in the test with HCT-116 colon; 117% (inactive) and 110% (inactive) in the test on KM12 colon.
With `Nc1ccccc1SC(CC(=O)c1ccccc1)c1cccc([N+](=O)[O-])c1` (centres undefined), the growth with T-47D breast was 88.3% (inactive) and 90% (inactive); in the test on BT-549 breast it was 103% (inactive) and 88.9% (inactive); in the test with SW-620 colon it was 14.1% (inactive) and 1.5% (active); in the test with MCF7 breast it was 19.3% (inactive) and 19% (inactive); in the test with HCT-116 colon it was -71.2% (active) and -58.6% (active); in the test with KM12 colon it was 73.9% (inactive).
With `CC(=O)c1cccc(OC(=O)c2ccccc2)c1`, the growth is 102% (inactive) with T-47D breast; 120% (inactive) in the test with BT-549 breast; 106% (inactive) with SW-620 colon; 85.2% (inactive) with MCF7 breast; 90.1% (inactive) with HCT-116 colon; 101% (inactive) in the test with HCC-2998 colon. In addition, the growth in the test with KM12 colon is 110% (inactive).
For the compound `CC1=CC(=O)C=CC1=Nc1ccc(N(C)C)cc1`, the growth was 69.1% (inactive) and -24.8% (active) in the test on T-47D breast; 79% (inactive) and 27.8% (inactive) in the test with BT-549 breast; 105% (inactive) in the test on SW-620 colon; 89.9% (inactive) and 6.86% (active) in the test on MCF7 breast; 84.3% (inactive) and 2.64% (active) in the test on HCT-116 colon; 98.4% (inactive) and 59.1% (inactive) in the test with HCC-2998 colon. Besides, the growth in the test on KM12 colon is 83.4% (inactive) and 25.2% (inactive).
As to `Clc1ccc2sc(-c3ccccc3)nc2c1`, the growth was 56.8% (inactive) with T-47D breast; 109% (inactive) in the test with BT-549 breast; 72.2% (inactive) in the test with SW-620 colon; 61.2% (inactive) with MCF7 breast; 94.9% (inactive) in the test on HCT-116 colon; 103% (inactive) in the test on HCC-2998 colon. Besides, in the test with KM12 colon, the growth is 104% (inactive).
Turning to `COc1cc2c(cc1O)C(=O)CCCC2`, the growth was 94.8% (inactive) in the test with T-47D breast; 78% (inactive) with BT-549 breast; 92.9% (inactive) in the test on SW-620 colon; 99.2% (inactive) in the test with HCT-116 colon; 74.7% (inactive) in the test with HCC-2998 colon; 89% (inactive) in the test on KM12 colon.
Consider `CC(C)(C)C1CCC(=NO)CC1` (centres undefined), for which the growth was 96.6% (inactive) in the test on T-47D breast; 115% (inactive) in the test with BT-549 breast; 106% (inactive) with SW-620 colon; 83.9% (inactive) with MCF7 breast; 96.8% (inactive) in the test with HCT-116 colon; 107% (inactive) with HCC-2998 colon. Also, the growth with KM12 colon is 103% (inactive).
In the case of `O=C(NC(CSSCC(NC(=O)OCc1ccccc1)C(=O)O)C(=O)O)OCc1ccccc1` (centres undefined), the growth in the test on T-47D breast is 79.1% (inactive) and 82.4% (inactive); in the test on BT-549 breast, 109% (inactive) and 81.3% (inactive); in the test on SW-620 colon, 94.3% (inactive) and 106% (inactive); with HCT-116 colon it was 98.4% (inactive) and 74.7% (inactive); in the test on HCC-2998 colon, 110% (inactive) and 96.2% (inactive); in the test with KM12 colon, 95.4% (inactive) and 106% (inactive).
As for `CC(=O)c1cc2ccccc2o1`, the growth in the test with T-47D breast was 100% (inactive); in the test on BT-549 breast, 97.2% (inactive); in the test with SW-620 colon it was 112% (inactive); in the test with MCF7 breast, 95.6% (inactive); with HCT-116 colon, 100% (inactive); in the test with HCC-2998 colon, 109% (inactive). In addition, the growth with KM12 colon is 109% (inactive).
With `OCc1ccccc1F`, the growth is 95.9% (inactive) in the test on T-47D breast; 82.4% (inactive) in the test on BT-549 breast; 58% (inactive) with SW-620 colon; 72.2% (inactive) in the test with MCF7 breast; 58.2% (inactive) with HCT-116 colon; 107% (inactive) with KM12 colon.
On to `O=C(O)c1cc(=O)[nH]c(=O)[nH]1`, for which the growth was 101% (inactive) and 105% (inactive) in the test on T-47D breast; 97.2% (inactive) with BT-549 breast; 111% (inactive) and 103% (inactive) in the test with SW-620 colon; 98.7% (inactive) in the test on MCF7 breast; 107% (inactive) in the test on HCT-116 colon; 99.3% (inactive) in the test with HCC-2998 colon. The growth in the test with KM12 colon is 106% (inactive) and 99.6% (inactive).
Turning to `S=c1ccc2ccccc2[nH]1`, the growth in the test with T-47D breast is 90.1% (inactive) and 91.2% (inactive); in the test with BT-549 breast, 100% (inactive) and 104% (inactive); in the test on SW-620 colon, 106% (inactive) and 104% (inactive); in the test on MCF7 breast it was 99.5% (inactive) and 103% (inactive); with HCT-116 colon, 95.9% (inactive) and 102% (inactive); with HCC-2998 colon it was 111% (inactive) and 107% (inactive). Besides, the growth in the test on KM12 colon is 106% (inactive) and 103% (inactive).
On to `COC(=O)c1nc(N)nc(C(=O)OC)c1C(=O)c1cccc2ccccc12`, for which the growth in the test with T-47D breast was 109% (inactive); with BT-549 breast, 133% (inactive); in the test on SW-620 colon, 118% (inactive); in the test on MCF7 breast, 94.5% (inactive); in the test on HCT-116 colon, 111% (inactive); in the test with HCC-2998 colon, 106% (inactive). The growth in the test with KM12 colon is 110% (inactive).
For the compound `CN(C)C(=S)N(C)C`, the growth was 98.5% (inactive) in the test on T-47D breast; 107% (inactive) in the test with BT-549 breast; 107% (inactive) in the test on SW-620 colon; 107% (inactive) in the test on MCF7 breast; 99.3% (inactive) in the test on HCT-116 colon; 103% (inactive) in the test with HCC-2998 colon. Further, the growth in the test on KM12 colon was 109% (inactive).
As to `N=C(N)N1CCc2ccccc2C1`, the growth with T-47D breast is 86.2% (inactive) and 101% (inactive); with BT-549 breast it was 84.4% (inactive) and 103% (inactive); in the test on SW-620 colon, 94.5% (inactive) and 88.1% (inactive); in the test on MCF7 breast, 106% (inactive) and 104% (inactive); in the test with HCT-116 colon, 94.7% (inactive) and 102% (inactive); with HCC-2998 colon, 83.2% (inactive) and 99.2% (inactive). Moreover, in the test on KM12 colon, the growth was 92.6% (inactive) and 94% (inactive).
As for `O=[N+]([O-])c1ccc(NC(c2ccccc2)c2ccc3cccnc3c2O)cc1` (centres undefined), the growth is 37.2% (inactive) in the test on T-47D breast; 39% (inactive) with BT-549 breast; 23.9% (inactive) in the test with SW-620 colon; 28% (inactive) in the test with HCT-116 colon; 29.8% (inactive) with HCC-2998 colon; 28% (inactive) in the test on KM12 colon.
For `COc1ccc2oc3c(ccc[n+]3C)c(=O)c2c1`, the growth with T-47D breast is 85.9% (inactive); with BT-549 breast, 103% (inactive); in the test with SW-620 colon, 105% (inactive); with MCF7 breast it was 100% (inactive); with HCT-116 colon, 101% (inactive); with HCC-2998 colon, 117% (inactive). Also, in the test with KM12 colon, the growth was 108% (inactive).
As for `Oc1ccc(O)c(-c2ccccc2)c1`, the growth in the test on T-47D breast is 47.1% (inactive); in the test on BT-549 breast, 55.3% (inactive); in the test on SW-620 colon, 78.7% (inactive); in the test on MCF7 breast it was 39.5% (inactive); with HCT-116 colon, 47.1% (inactive); with HCC-2998 colon it was 65.6% (inactive). In addition, the growth in the test with KM12 colon was 40.8% (inactive).
Take `Cn1c(-c2ccccc2)cc(=O)cc1-c1ccccc1`: the growth in the test with T-47D breast was 97.1% (inactive); in the test on BT-549 breast, 86.8% (inactive); in the test with SW-620 colon, 51.7% (inactive); with MCF7 breast, 53.3% (inactive); in the test on HCT-116 colon it was 61.6% (inactive); in the test with HCC-2998 colon, 127% (inactive). Moreover, the growth in the test with KM12 colon was 98.5% (inactive).
Regarding `COc1ccc(C(=O)C(O)c2ccc(OC)cc2)cc1` (centres undefined), the growth with T-47D breast was 103% (inactive) and 92.8% (inactive); with BT-549 breast, 109% (inactive) and 98.9% (inactive); in the test on SW-620 colon, 105% (inactive) and 107% (inactive); in the test on MCF7 breast it was 96.7% (inactive) and 98.1% (inactive); in the test with HCT-116 colon, 102% (inactive) and 93% (inactive); with HCC-2998 colon, 111% (inactive) and 108% (inactive). Also, the growth in the test on KM12 colon is 110% (inactive) and 99.8% (inactive).
`CC(=O)Nc1ccc(OC(C)=O)cc1`: the growth with T-47D breast was 78.1% (inactive) and 103% (inactive); with BT-549 breast, 11.9% (inactive) and 103% (inactive); with SW-620 colon it was 26% (inactive) and 94.2% (inactive); in the test on HCT-116 colon it was -14.7% (active) and 104% (inactive); in the test with HCC-2998 colon, -28.8% (active) and 112% (inactive); in the test on KM12 colon, 2.42% (active) and 112% (inactive).
